Experiment [1] is described as follows: NFkB reporter suppression in cystic fibrosis bronchial cells – cell-based, uHTS hits, panel, cytotoxicity readout, dose response (AID 624344). Particulars: CF bronchial epithelial cells, PAF-induced NFkB reporter inhibition, with PAF, run 1; at 79 µM (top of the series) unless noted.
Experiment in experiment [2]: as above
The following applies: CF bronchial epithelial cells, PAF-induced NFkB reporter inhibition, with PAF, run 2; at 79 µM (top of the series) unless noted.

A word on the inhibition: it is the drop in the measured response relative to a control, in per cent. As to `CCN1CCN(Cc2ccc(NC(=O)c3ccc(C)c(NC(=O)N4CCNC4=O)c3)cc2C(F)(F)F)CC1`, the inhibition in experiment [1] amounted to 103%; in experiment [2], 119%.

On to `NC1(C(=O)O)CSSC1`, for which the inhibition in experiment [1] is 112%; in experiment [2], 103%.

With `Cc1ccc(S(=O)(=O)Nc2nc3ccccc3nc2Nc2cccc(S(=O)(=O)N3CCCC3)c2)cc1`, the figures for the inhibition in experiment [1] and in experiment [2] were 94.9% and 103%, respectively.

Turning to `CC(C)(C)OC(=O)NCCCCCNC(=O)c1nc[nH]c1C(=O)NCC(=O)OCc1ccccc1`, the inhibition in experiment [1] worked out at 111%; in experiment [2] it was 101%.

Turning to `C=CCN1c2ccccc2[C@]23C[C@@H](C(=O)OC)N(C(=O)c4ccc(Br)cc4)C2=NC(C(=O)OC)=C(C(=O)OC)[C@H]13`, the inhibition was found to be 115% in experiment [1] and 101% in experiment [2].

As for `O=C(NCCCSc1ccccc1)c1cc(Br)ccc1O`, the inhibition in experiment [1] worked out at 110%; in experiment [2], 103%.

For the compound `Cc1nnc(Sc2nc3ccccc3o2)c2ccccc12`, the inhibition in experiment [1] is 98.3%; in experiment [2], 107%.

As for `CC(=O)Oc1ccc(N(C(C)=O)S(=O)(=O)c2cccs2)c2ccccc12`, the figures for the inhibition in experiment [1] and in experiment [2] were 92.7% and 62.6%, respectively.

Take `O=C(Nc1ccc(Cl)cc1)c1nc[nH]c1C(=O)NCCCCNC(=O)c1[nH]cnc1C(=O)Nc1ccc(Cl)cc1`: the inhibition turned out to be 98.8% in experiment [1] and 105% in experiment [2].

With `N#CC(C#N)c1ccnc2ccccc12`, the inhibition was determined as 110% in experiment [1] and 102% in experiment [2].

For the compound `Cc1c([N+](=O)[O-])c2ccc(O)cc2n1-c1ccccc1`, the results for the inhibition in experiment [1] and in experiment [2] were 109% and 94.8%, respectively.

For the compound `COc1ccc(C2CNC(=O)C2)cc1OC1CCCC1` (stereo unspecified), the inhibition was found to be 84.8% in experiment [1] and 81.6% in experiment [2].

As to `CC(C)n1c(SCc2ccccc2F)nc2c1c(=O)n(C)c(=O)n2C`, the inhibition was determined as 96% in experiment [1] and 95.1% in experiment [2].

For the compound `Cc1ccc(C)c(S(=O)(=O)N(C(=O)c2ccncc2)c2ccc(OC(=O)c3ccncc3)cc2)c1`, the inhibition in experiment [1] came out at 104%; in experiment [2], 118%.

As to `CCOc1ccccc1NC(=S)Nc1ccc2cn[nH]c2c1`, the inhibition was 104% in experiment [1] and 114% in experiment [2].

Turning to `O=C(NC1CCCC(C(F)(F)F)C1)c1ccc([N+](=O)[O-])o1` (stereo unspecified), the values for the inhibition in experiment [1] and in experiment [2] were 97.5% and 103%, respectively.

With `O=C1N(c2ccccc2C(F)(F)F)O[C@]1(c1ccccc1)C1CCCCC1`, the inhibition in experiment [1] worked out at 90.7%; in experiment [2], 98.7%.

Consider `Cc1ccc(-c2onc3ccc(C(=O)/C=C/N(C)C)cc23)cc1`, for which the inhibition came to 101% in experiment [1] and 113% in experiment [2].

For `O=C1Cc2c([nH]c3ccc(Br)cc23)-c2ccccc2N1`, the results for the inhibition in experiment [1] and in experiment [2] were 94.6% and 80.1%, respectively.

On to `COc1cccc(-c2cnc3c(NC=O)cc(-c4ccc(OC)cc4OC)cn23)c1`, for which the inhibition is 98.2% in experiment [1] and 86.1% in experiment [2].

As for `COc1ccc(-c2cc(=O)oc3cc(OC(=O)C4CCCCC4)ccc23)cc1`, the inhibition in experiment [1] stood at 110%; in experiment [2] it was 101%.

As for `O=C(/C=C/c1cccc([N+](=O)[O-])c1)NC(=S)Nc1ccc(CN2CCOCC2)cc1`, the inhibition in experiment [1] was 100%; in experiment [2], 112%.

Take `O=C(COC(=O)c1c2c(nc3ccccc13)CCN(Cc1ccccc1)C2)Nc1c(F)cccc1F`: the inhibition in experiment [1] is 79.5%; in experiment [2] it was 74%.

On to `CC(C)Cc1nc2oc3c(NCC4CCCO4)ncnc3c2c2c1CCC2` (stereo unspecified), for which the inhibition in experiment [1] stood at 101%; in experiment [2], 98.5%.

`CCC1=Nc2cc(C(=O)NCc3ccco3)ccc2Sc2ccc(C)cc21`: the results for the inhibition in experiment [1] and in experiment [2] were 99.5% and 92.2%, respectively.

In the case of `Cc1c(Cl)cccc1NC(=O)COC(=O)c1c2c(nc3ccccc13)CCN(Cc1ccccc1)C2`, the values for the inhibition in experiment [1] and in experiment [2] were 72.2% and 97.3%, respectively.

In the case of `C=C1C(=O)C2=CC1CCC(=O)C1(C)CCC(OC(C)=O)C(C)(C)C1CC2O` (stereo unspecified), the inhibition in experiment [1] is 94.6%; in experiment [2], 107%.

On to `COc1ccc([C@]2(C(C)C)ON(c3ccccc3C(F)(F)F)C2=O)cc1`, for which the inhibition in experiment [1] came to 103%; in experiment [2], 91.5%.

`COc1ccc(OC)c(Nc2ncnc3ccc(Br)cc23)c1`: the inhibition in experiment [1] was found to be 98.3%; in experiment [2] it was 97.5%.

Turning to `CC(=O)Nc1ccc(NC(=O)COC(=O)c2c3c(nc4ccccc24)CCN(Cc2ccccc2)C3)cc1`, the inhibition in experiment [1] turned out to be 92.5%; in experiment [2], 89.8%.

Take `C=C1C(=O)O[C@H]2C[C@H]1[C@@H](OC(C)=O)C/C(C)=C/CC/C(C)=C\CC[C@]2(C)O`: the figures for the inhibition in experiment [1] and in experiment [2] were 107% and 97.5%, respectively.

As to `CCC(=NCCc1c(C)[nH]c2ccc(C)cc12)C1=C(O)CC(c2ccccc2)CC1=O` (stereo unspecified), the inhibition is 82.1% in experiment [1] and 92% in experiment [2].

For the compound `Cc1[nH]nc2c1-c1nc3ccccc3nc1C(C)(C)C2`, the inhibition in experiment [1] worked out at 113%; in experiment [2], 99.3%.

For the compound `Cc1csc(CNc2ncnc3ccc(-c4ccoc4)cc23)c1`, the inhibition was 111% in experiment [1] and 99.4% in experiment [2].

As for `CC(=O)Nc1ccc(-c2ccnc3c2CC(C(=O)NCc2ccccc2)O3)cc1` (stereo unspecified), the figures for the inhibition in experiment [1] and in experiment [2] were -53.5% and -72.7%, respectively.

`COc1ccc(-n2nnnc2S(=O)(=O)Cc2ccc(C(=O)O)cc2)cc1`: the figures for the inhibition in experiment [1] and in experiment [2] were 74.7% and 102%, respectively.

As for `COc1ccc2[nH]c(=O)c3c(c2c1)OC(C)(C)C=C3`, the values for the inhibition in experiment [1] and in experiment [2] were 105% and 117%, respectively.

On to `CN(C)C=Nc1c(C(=O)c2ccccc2)sc2nccc(N(C)C)c12`, for which the inhibition in experiment [1] is 100%; in experiment [2] it was 105%.

`O=C(c1[nH]c(C(F)(F)F)nc1-c1ccccc1)N1CCN(c2c(Cl)cncc2Cl)CC1`: the inhibition in experiment [1] amounted to 103%; in experiment [2], 96.2%.

Take `CN(c1ncnc(N)c1[N+](=O)[O-])C1CCCCC1`: the inhibition was 115% in experiment [1] and 102% in experiment [2].

For the compound `CCOC(=O)Nc1nc(-c2ccccc2)c(C(=O)c2ccccc2)s1`, the figures for the inhibition in experiment [1] and in experiment [2] were 99.4% and 78.8%, respectively.

In the case of `C#CCN(C[C@@H]1[C@@H](OC(=O)NCc2ccco2)[C@@H](OC(=O)NCc2ccco2)Cn2c(=O)ccc(=O)n21)S(=O)(=O)c1ccc(C)cc1`, the results for the inhibition in experiment [1] and in experiment [2] were 98.7% and 111%, respectively.

Take `O=C(NCc1ccco1)c1nc2c(nnn2Cc2ccccc2Cl)c(=O)[nH]1`: the inhibition in experiment [1] was 115%; in experiment [2], 107%.

These data come from PubChem BioAssay.
